The source of these data is PubChem BioAssay (NCI).

This is part of a sample that, as a whole, favours compounds with a hit. Of some 79,000 tested, about 15% had one in any assay. Values without a mark were called inactive. The source made the active and inactive calls. Cut-off read from the data, not from the text of the source: active = growth inhibition above about 70%; inactive = the rest.

Test [1] can be described thus: NCI Yeast Anticancer Drug Screen. Data for the rad50 strain (AID 155).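 Note: 0% = growth of vehicle-only cultures of the same strain.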 Particulars: S. cerevisiae rad50 strain growth inhibition, active compounds read high. The gist of the method: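 Yeast carrying a defined DNA repair defect were exposed to test compounds, and growth was compared with vehicle-treated controls to give percent inhibition.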
A short description of test [2]: NCI Yeast Anticancer Drug Screen. Data for the mec2-1 strain (AID 157). The note with it: S. cerevisiae mec2-1 strain, active compounds read high. The gist of the method:
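Strain: mec2-1 (DNA repair/cell cycle alteration). Compound exposure, then growth measured; inhibition expressed relative to vehicle.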

A short description of test [3]: NCI Yeast Anticancer Drug Screen. Data for the sgs1 mgt1 strain (AID 161).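 Note: 0% = growth of cultures given vehicle only.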 Particulars: S. cerevisiae sgs1 mgt1 strain, active compounds read high. The gist of the method: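 Read-out: growth inhibition vs vehicle controls. Cells: mutant yeast strain deficient in DNA damage repair.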
Test [4] can be described thus: NCI Yeast Anticancer Drug Screen. Data for the cln2 rad14 strain (AID 165).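 Note: 0% = growth equal to vehicle treated cultures.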 Particulars: S. cerevisiae cln2 rad14 strain, active compounds read high. The gist of the method:
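Compounds are applied to the cln2 rad14 yeast strain, and growth is then compared with that of vehicle-treated cultures to give inhibition.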

A short description of test [5]: NCI Yeast Anticancer Drug Screen. Data for the bub3 strain (AID 167). Particulars: S. cerevisiae bub3 mutant strain, active compounds read high. The gist of the method:
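Compounds were applied to a genetically altered yeast strain carrying a cell-cycle control defect. Growth inhibition was scored against vehicle-treated controls.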

Test [6] is described as follows: NCI Yeast Anticancer Drug Screen. Data for the mlh1 rad18 strain (AID 175). The note with it: S. cerevisiae mlh1 rad18 strain growth inhibition, active compounds read high. The gist of the method:
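Read-out is yeast growth inhibition, calculated against vehicle-only controls. The compound was applied to a strain engineered with DNA damage repair alterations.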

Where [7] appears, read: at 5.0 µM (retest, dose inferred, filed as 0.5).
[8] abbreviates: at 50.0 µM (retest, dose inferred, filed as 5.0).

For `N#CC(CCCCl)(c1ccccc1)c1ccccc1`, the growth inhibition in test [1] (setting [7]) is 2%; in test [1] (setting [8]) it was 33%; in test [1] (at 50.0 µM), 86.8% (active); in test [2] (setting [7]), 3%; in test [2] (setting [8]) it was 32%; in test [2] (at 50.0 µM) it was 84% (active). Further, the growth inhibition is 4% in test [3] (setting [7]); 51% in test [3] (setting [8]); 88.5% (active) in test [3] (at 50.0 µM); 0% in test [4] (setting [7]); -3% in test [4] (setting [8]); 41.8% in test [4] (at 50.0 µM). In addition, the growth inhibition is -1% in test [5] (setting [7]); 22% in test [5] (setting [8]); 67% in test [5] (at 50.0 µM); 15% in test [6] (setting [7]); 69% in test [6] (setting [8]); 92.2% (active) in test [6] (at 50.0 µM).
For `COc1ccc(CN2CCCN(Cc3ccc(OC)cc3OC)C2c2cc(Br)ccc2O)c(OC)c1`, the growth inhibition is 31% in test [1] (setting [7]); 98% (active) in test [1] (setting [8]); 99% (active) in test [1] (at 50.0 µM); 18% in test [2] (setting [7]); 100% (active) in test [2] (setting [8]); 95.2% (active) in test [2] (at 50.0 µM). Moreover, the growth inhibition in test [3] (setting [7]) was 27%; in test [3] (setting [8]) it was 99% (active); in test [3] (at 50.0 µM), 99.2% (active); in test [4] (setting [7]), 12%; in test [4] (setting [8]), 94% (active); in test [4] (at 50.0 µM), 57.2%. Besides, the growth inhibition was 15% in test [5] (setting [7]); 98% (active) in test [5] (setting [8]); 27.9% in test [5] (at 50.0 µM); 63% in test [6] (setting [7]); 99% (active) in test [6] (setting [8]); 98.7% (active) in test [6] (at 50.0 µM).
As to `Nc1ccc(C(=O)/C=C/c2ccccn2)cc1`, the growth inhibition in test [1] (setting [7]) was 3%; in test [1] (setting [8]), 45%; in test [1] (at 50.0 µM) it was 8.2%; in test [2] (setting [7]), -6%; in test [2] (setting [8]), 64%; in test [2] (at 50.0 µM) it was 31.4%. Moreover, the growth inhibition in test [3] (setting [7]) is 1%; in test [3] (setting [8]) it was 60%; in test [3] (at 50.0 µM) it was 17.8%; in test [4] (setting [7]), 9%; in test [4] (setting [8]), 38%; in test [4] (at 50.0 µM), 17.6%. Moreover, the growth inhibition is -1% in test [5] (setting [7]); 79% (active) in test [5] (setting [8]); 66.8% in test [5] (at 50.0 µM); 6% in test [6] (setting [7]); 82% (active) in test [6] (setting [8]); 27.9% in test [6] (at 50.0 µM).
With `CCCCNC(=S)N/N=C/c1cccc(C)n1`, the growth inhibition in test [1] (setting [7]) was -3%; in test [1] (setting [8]), 98% (active); in test [1] (at 50.0 µM) it was 1.35%; in test [2] (setting [7]), -8%; in test [2] (setting [8]), 98% (active); in test [2] (at 50.0 µM) it was 32.5%. In addition, the growth inhibition in test [3] (setting [7]) was -16%; in test [3] (setting [8]), 98% (active); in test [3] (at 50.0 µM), 59.2%; in test [4] (setting [7]), -11%; in test [4] (setting [8]), 99% (active); in test [4] (at 50.0 µM), 17.4%. For the same compound, the growth inhibition in test [5] (setting [7]) is -27%; in test [5] (setting [8]), 97% (active); in test [5] (at 50.0 µM), 42.5%; in test [6] (setting [7]), 8%; in test [6] (setting [8]), 99% (active); in test [6] (at 50.0 µM), -11.1%.
Regarding `O=C(/C(=C/c1ccc(Cl)cc1)c1ccccc1)c1ccc(O)cc1`, the growth inhibition in test [1] (setting [7]) was 94% (active); in test [1] (setting [8]), 94% (active); in test [1] (at 50.0 µM) it was 95.8% (active); in test [2] (setting [7]) it was 64%; in test [2] (setting [8]), 97% (active); in test [2] (at 50.0 µM), 95.5% (active). Also, the growth inhibition was 94% (active) in test [3] (setting [7]); 94% (active) in test [3] (setting [8]); 96.5% (active) in test [3] (at 50.0 µM); 53% in test [4] (setting [7]); 92% (active) in test [4] (setting [8]); 92.5% (active) in test [4] (at 50.0 µM). Moreover, the growth inhibition was 89% (active) in test [5] (setting [7]); 95% (active) in test [5] (setting [8]); 97.3% (active) in test [5] (at 50.0 µM); 96% (active) in test [6] (setting [7]); 95% (active) in test [6] (setting [8]); 97% (active) in test [6] (at 50.0 µM).
Regarding `FC(F)(F)c1nc(SCc2ccc(Cl)cc2)n[nH]1`, the growth inhibition in test [1] (setting [7]) was 3%; in test [1] (setting [8]), 20%; in test [1] (at 50.0 µM) it was 2.45%; in test [2] (setting [7]), 0%; in test [2] (setting [8]), 1%; in test [2] (at 50.0 µM), -13.8%. Moreover, the growth inhibition in test [3] (setting [7]) is -7%; in test [3] (setting [8]), 15%; in test [3] (at 50.0 µM) it was -22.4%; in test [4] (setting [7]), -10%; in test [4] (setting [8]), -17%; in test [4] (at 50.0 µM), 38.6%. Also, the growth inhibition in test [5] (setting [7]) was -9%; in test [5] (setting [8]), 0%; in test [5] (at 50.0 µM), -33.4%; in test [6] (setting [7]), -3%; in test [6] (setting [8]) it was 13%; in test [6] (at 50.0 µM), -17.8%.
Consider `Cc1cc(SCC(=O)c2ccccc2)cc(C)[o+]1`, for which the growth inhibition is -4% in test [1] (setting [7]); 82% (active) in test [1] (setting [8]); 92% (active) in test [1] (at 50.0 µM); -5% in test [2] (setting [7]); 80% (active) in test [2] (setting [8]); 95.6% (active) in test [2] (at 50.0 µM). Further, the growth inhibition was -7% in test [3] (setting [7]); 44% in test [3] (setting [8]); 56.4% in test [3] (at 50.0 µM); -6% in test [4] (setting [7]); 1% in test [4] (setting [8]); 17.6% in test [4] (at 50.0 µM). Besides, the growth inhibition is 0% in test [5] (setting [7]); 86% (active) in test [5] (setting [8]); 97.9% (active) in test [5] (at 50.0 µM); 1% in test [6] (setting [7]); 69% in test [6] (setting [8]); 95.4% (active) in test [6] (at 50.0 µM).
In the case of `CN(C)C(=S)Oc1ccc(C(C)(C)C)cc1`, the growth inhibition is -156% in test [1] (setting [7]); -68% in test [1] (setting [8]); 50.9% in test [1] (at 50.0 µM); -53% in test [2] (setting [7]); -59% in test [2] (setting [8]); -14.4% in test [2] (at 50.0 µM). For the same compound, the growth inhibition in test [3] (setting [7]) is -65%; in test [3] (setting [8]), -47%; in test [3] (at 50.0 µM), 40.5%; in test [4] (setting [7]), -72%; in test [4] (setting [8]), -68%; in test [4] (at 50.0 µM), -34.7%. In addition, the growth inhibition in test [5] (setting [7]) was -65%; in test [5] (setting [8]), -27%; in test [5] (at 50.0 µM) it was 60.4%; in test [6] (setting [7]), -129%; in test [6] (setting [8]), -123%; in test [6] (at 50.0 µM) it was 29.1%.
On to `CCc1ccc(C)nc1`, for which the growth inhibition in test [1] (setting [7]) is -1%; in test [1] (setting [8]), -3%; in test [1] (at 50.0 µM), 20.9%; in test [2] (setting [7]), 1%; in test [2] (setting [8]), -1%; in test [2] (at 50.0 µM) it was 1.05%. In addition, the growth inhibition is 3% in test [3] (setting [7]); 0% in test [3] (setting [8]); 1.1% in test [3] (at 50.0 µM); 0% in test [4] (setting [7]); 3% in test [4] (setting [8]); 0.85% in test [4] (at 50.0 µM). The growth inhibition was -2% in test [5] (setting [7]); -5% in test [5] (setting [8]); 98.7% (active) in test [5] (at 50.0 µM); 1% in test [6] (setting [7]); -2% in test [6] (setting [8]); -1.05% in test [6] (at 50.0 µM).
Turning to `Cc1cc(N2C(=O)CCSC2=S)ccc1Cl`, the growth inhibition is 88% (active) in test [1] (setting [7]); 28% in test [1] (setting [8]); 90.9% (active) in test [1] (at 50.0 µM); 7% in test [2] (setting [7]); 27% in test [2] (setting [8]); 88.8% (active) in test [2] (at 50.0 µM). For the same compound, the growth inhibition is 48% in test [3] (setting [7]); 43% in test [3] (setting [8]); 90.6% (active) in test [3] (at 50.0 µM); 47% in test [4] (setting [7]); 43% in test [4] (setting [8]); 54.5% in test [4] (at 50.0 µM). Also, the growth inhibition is 45% in test [5] (setting [7]); 71% (active) in test [5] (setting [8]); 86% (active) in test [5] (at 50.0 µM); 82% (active) in test [6] (setting [7]); 18% in test [6] (setting [8]); 87.5% (active) in test [6] (at 50.0 µM).
